The list is not random: actives were taken first. Their share in the collection is about 5.7%.
PI4K2A inh: inhibitors of human PI4K2A; purified PI4K2A, ADP-Glo luminescence, 1 h; hits give low values; AID 1346378; 420,000 compounds, 0.13% hits; Q9BTU6; activity change, negative = inhibition, % at 76.9 µM; in the data active = activity change below about -50%; inconclusive = mostly about -30% to -49%;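 also: -100% = wells without enzyme as full effect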
Target sequence (Q9BTU6 whole entry, looked up): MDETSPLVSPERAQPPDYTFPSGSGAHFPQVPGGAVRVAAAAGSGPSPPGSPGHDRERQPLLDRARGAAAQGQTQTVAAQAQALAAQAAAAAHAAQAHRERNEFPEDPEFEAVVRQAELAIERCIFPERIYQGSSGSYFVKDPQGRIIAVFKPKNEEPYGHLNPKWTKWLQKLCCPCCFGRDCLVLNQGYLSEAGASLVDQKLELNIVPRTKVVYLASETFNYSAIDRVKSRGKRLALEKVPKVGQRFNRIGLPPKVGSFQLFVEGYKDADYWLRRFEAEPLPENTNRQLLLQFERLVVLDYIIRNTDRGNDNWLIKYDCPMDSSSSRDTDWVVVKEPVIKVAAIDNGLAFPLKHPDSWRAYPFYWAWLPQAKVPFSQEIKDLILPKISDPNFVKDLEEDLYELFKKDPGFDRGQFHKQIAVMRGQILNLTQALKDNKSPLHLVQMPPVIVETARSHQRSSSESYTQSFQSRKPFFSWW
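In this quantitative HTS, ADP production by PI4K2A was quantified luminescently after 1 h at ambient temperature; 100 microM adenosine served as plate-quality control.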
A549 viability: counter-screen for Nrf2 inhibitors: cytotoxicity in A549 cells. A549 ARE-Fluc cells, CellTiter-Fluor viability, 18-24 h. Potency, µM (doses to about 46 µM), for inactives: at the top dose activity change, negative = cytotoxicity, actives largely listed as inhibitors. 390,000 compounds, 0.16% hits. AID 504648; also: potency is read from the fitted curve at half-maximal effect
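Cytotoxicity counterscreen: CellTiter-Fluor fluorescence was measured in A549 ARE_Fluc cells after 18-24 h of compound exposure in a concentration series. The subsequent BugLite luminescent read reports ARE-luciferase activity.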
KB-V1 cytotox: KB-V1 MDR subline cytotoxicity; Potency, µM (series often up to 46.1 µM), hits mostly cytotoxic; KB-V1 MDR cells viability, CellTiter-Glo, 72 h; 400,000 compounds, 3.4% hits; also: potency is read from the fitted curve at half-maximal effect; nearly all actives have a fitted effect of over 60% in size
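Compound-treated KB-V1 multidrug-resistant cells, 72 h, 37 degrees C; viability by CellTiter-Glo. Fitted qHTS curves give the values.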
Giardia killer: kills Giardia lamblia; Giardia lamblia trophozoite viability; activity change, % at 7.66 µM, hits read low; 340,000 compounds, 0.15% hits; in the data active = activity change below about -80%; inconclusive = between about -30% and that limit;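 also: parasites exposed to compound for two days anaerobically before the ATP read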
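Killing of trophozoites was scored by loss of ATP luminescence after a 48 hrs anaerobic exposure to compounds at 37 deg C, using 100 cells per well.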
Nrf2 block: blocks Nrf2 signaling; A549 ARE-Fluc reporter, luciferase luminescence, 18-24 h; AID 504444; 360,000 compounds, 2.1% hits; Potency, µM (highest dose often 46 µM), for inactives: at the highest dose activity change, negative = inhibition, usual class: inhibitors; also: potency is read from the fitted curve at half-maximal effect; nearly all actives have a fitted effect of over 60% in size
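A549 ARE_Fluc cells (5000/well, 5% FBS OPTI-MEM) pre-incubated 2 h, then treated with compounds 18-24 h at 37C/5% CO2 in concentration-response. CellTiter-Fluor viability read first; BugLite luciferase luminescence after 15 min at room temperature gives Nrf2 activity.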
KB-3-1 tox: kills parental KB-3-1 adenocarcinoma cells. Potency, µM (doses to about 46.1 µM), usual class: cytotoxic. 400,000 compounds, 1.4% hits. KB-3-1 viability, CellTiter-Glo ATP luminescence, 72 h; also: potency is read from the fitted curve at half-maximal effect; nearly all actives have a fitted effect of over 60% in size
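Using CellTiter-Glo luminescence, growth of non-resistant KB-3-1 adenocarcinoma cells is assessed 72 h after pin-tool compound addition at 37 °C. Normalized responses across the concentration series yield fitted curves.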
* = called active by the depositor; i = inactive; ? = inconclusive; nt = not tested or not shown; [ ] = dose if it differs, or a comment. Unless noted, calls follow the shape of the dose curve; as a rule, active = well fitted curve in the direction sought with a large enough effect; inconclusive = small, poorly fitted or top-dose-only effect, or another doubt; inactive = no such curve, though single readings can be large; an effect the other way counts as inactive or inconclusive. Unless noted, % is scaled to controls: 0 for no effect and ±100 for the full control effect.

SMILES	PI4K2A inh	A549 viability	KB-V1 cytotox	Giardia killer	Nrf2 block	KB-3-1 tox
O=C1c2ccccc2C(=O)N1c1ncccc1O	nt	8%	nt	nt	3%	nt
COc1ccc(NC(=O)Cn2nnc(-c3ccccc3NS(=O)(=O)c3ccc(OC)cc3)n2)cc1	1	-24%	?	11	-36%	?
COc1ccc2nc(-c3cccc(F)c3)sc2c1	nt	9%	nt	nt	?	nt
COC(=O)c1[nH]c2c(c1C)C(=O)CC(c1ccccc1)C2 (configuration not stated)	-1	-15%	0.58µM*	6	-9%	1.3µM*
CC(=O)N1CCN(c2ccc(NC(=O)c3ccc([N+](=O)[O-])cc3)cc2)CC1	0	1%	i	0	10%	i
COc1cccc(N2CCN(C(=O)c3cnn(-c4ccc(C)cc4C)c3C3CCN(C(=O)OC(C)(C)C)CC3)CC2)c1	-1	-10%	i	nt	?	i
N#Cc1c(NC(=O)c2ccc(Cn3cc(Br)cn3)o2)sc2c1CCCCCC2	-2	?	2.6µM*	0	nt	?
C/C=C(/C)C(=O)O[C@@H]1c2c(ccc3ccc(=O)oc23)O[C@@H]1C(C)(C)OC(=O)/C(C)=C\C	-4	-18%	6.5µM*	4	?	?
Cc1n[nH]c(C)c1N=Nc1ccc(Br)cc1	-4	-9%	?	8	11%	16µM*
CCS(=O)(=O)N1CCC(c2nc(-c3ccc(C(F)(F)F)cc3)no2)CC1	4	-29%	i	0	?	6.5µM*
COc1ccc2c(c1)N[C@@](CCN1C(=O)c3ccccc3C1=O)(c1[nH]c3ccccc3c1CCN1C(=O)c3ccccc3C1=O)C2=O	-1	nt	nt	nt	nt	nt
COCCn1c(C)cc(C2=NNC(=Nc3ccc(OC)cc3)SC2)c1C	-1	3%	?	-4	28%	i
Cc1ncc(CN2CCCC(C(=O)Nc3ccc(-c4cscn4)cc3)C2)cn1 (configuration not stated)	0	0%	i	0	0%	i
CC(C)OP(=O)(CP(=O)(OC(C)C)OC(C)C)OC(C)C	0	nt	nt	nt	nt	nt
COc1ccccc1Cn1c(=S)[nH]c2cc(C(=O)N3CCCC(C)C3)ccc2c1=O (configuration not stated)	5	nt	i	nt	nt	21µM*
Cc1ccc(-n2nc(C(=O)N(C)Cc3ccccc3)c3c4ccccc4n(C)c3c2=O)cc1	-12	3%	i	nt	8%[9.27 µM]	i
CC(C)CN(C)c1ccc(/C=C2\C=Cc3ccccc32)cc1	nt	nt	i	nt	nt	i
CCOC(=O)C1=C(CN2CCN(c3ccccc3F)CC2)NC(=O)NC1c1ccc(OC)cc1 (configuration not stated)	4	-21%	nt	nt	18µM*	nt
COC(=O)c1cc(-c2cc(Cl)cc(Cl)c2)c(=O)n2c1CCC2	-1	nt	nt	nt	nt	nt
CCC(CC)C(=O)N1N=C(c2ccc(NS(C)(=O)=O)cc2)CC1c1ccc(C)cc1 (configuration not stated)	-5	-5%	18µM*	-8	?	i
O=C(CC(NC(=O)c1ccccc1Cl)c1ccccc1)NCCc1ccc(Cl)cc1 (configuration not stated)	0	3%	8.2µM*	-2	18%	i
COc1ccc(-c2csc(N(CCc3ccccc3)C(=O)COc3ccccc3)n2)cc1	3	-3%	16µM*	-6	?	i
COc1ccc(N2CCN(C(=O)CN=C3NS(=O)(=O)C(c4ccc(C)cc4)=C3C)CC2)cc1	11	-2%	3.7µM*	-7	?	i
O=C(NCCCN1CCOCC1)C(=O)N/N=C/c1c2ccccc2cc2ccccc12	4	?	10µM*	6	?	5.8µM*
Cc1ccc(C)c(Cn2c(=O)n(C(C)C)c(=O)c3oc4ccccc4c32)c1	-3	1%	nt	nt	?	nt
SMILES	PI4K2A inh	A549 viability	KB-V1 cytotox	Giardia killer	Nrf2 block	KB-3-1 tox
CCN1CCN(c2nc3c(c(=O)[nH]c(=O)n3C)n2CCSc2nc3ccccc3s2)CC1	1	8%	i	3	-2%	i
O=C(CN1CCCCCCC1)N/N=C/c1ccc([N+](=O)[O-])o1	-6	?	i	?	?	i
CS(=O)(=O)N1CCN(c2ccc(NC(=O)c3ccc([N+](=O)[O-])o3)cc2)CC1	-2	13µM*	18µM*	-81*	-9%	i
CCC(=O)OCCCN1CCC2(CCC(c3ccccc3)CC2)C1=O (configuration not stated)	6	nt	nt	nt	nt	nt
Cc1ccc(C(=O)NC(=S)Nc2cccc3c(C)cc(C)nc23)cc1	-3	17%	15µM*	-11	4%	?
Nc1cc2c3c(cccc3c1)C(=O)N(CCN1CCCC1)C2=O	-5	?	23µM*	-5	13µM*	?
CCCc1c(-c2ccc(Cl)cc2)ncn1Cc1ccccc1OC	-5	nt	18µM*	nt	nt	16µM*
COc1ccc(OC)c(CN(CCN2CCOCC2)C(=O)Nc2cccc(Cl)c2)c1	-6	1%	3.7µM*	7	8%	i
COCCNC(=O)CSc1nc2cc(OC)c(OC)cc2c(=O)n1Cc1ccc(OC)cc1	-1	10%	2.6µM*	5	13%	i
Cc1nc(NC(=O)CN(C)S(=O)(=O)c2ccc(Br)cc2)sc1C	-2	-1%	18µM*	10	-1%	i
CCOC(=O)c1cc2c(=Cc3ccc(N(C)C)cc3)c3ccccc3n2[n+]1C	-51*	?	?	-13	8.2µM*	2.1µM*
C=C1C=C(C)n2ncc(C(=O)N(CCc3ccccc3)Cc3ccccc3)c2N1	nt	nt	i	nt	nt	i
Cc1cc(N2CCOCC2)n2nc(C)c(-c3ccccc3Cl)c2n1	-4	?	i	-16	16µM*	i
Cc1ccc(S(=O)(=O)Nc2cccc3cccnc23)c([N+](=O)[O-])c1	-6	?	?	-4	10µM*	?
c1ccc2oc(C3=NNC(=NC4CC4)SC3)cc2c1	-5	0%	i	-5	-23%	9.2µM*
O=C(c1ccc(Cl)c(Cl)c1)N1CCC(=O)N(C(COCc2cccc(C(F)(F)F)c2)Cc2ccccc2)CC1 (configuration not stated)	-1	?	?	-5	21µM*	?
CCOC(=O)CCCc1ccc(/C(C)=N/NC(=S)NC)cc1	0	0%	i	-19	-24%	i
Cc1cccc(-n2ncc3c(NCCN4CCOCC4)ncnc32)c1	-1	11%	i	33	?	i
CC(Nc1ccccc1N1CCCCC1)C(=O)N1CCc2ccccc21 (configuration not stated)	4	-9%	i	10	9.2µM*	i
CC(C)(C)C(=O)Nc1ccc(C(=O)Nc2cccc(Oc3ccc(C(=O)O)c(C(=O)O)c3)c2)cc1	1	2%	i	-24	21µM*	i

Screening data from PubChem BioAssay.
